Laboratory results as given in PubChem BioAssay AID1159580 (chemical genetic matrix, 2015).
The whole screen tested about 5,500 compounds, of which about 2,000 (36%) were called active. About 18% were inconclusive and are not listed. Cut-off read from the data, not from the text of the source: active = normalized growth mostly below about 0.91 (no sharp cut-off); inconclusive = no clear call, values can overlap the other calls; inactive = mostly above about 0.92. The list shows a part of the results.

Assay: chemical genetic growth profiling, strain panel (AID 1159580);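 note: tested at 20 µM; growth read once vehicle control cultures reached saturation at 30 °C; 1 = growth at the plate median or of vehicle wells; lower values mean less growth of the strain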
Conditions: S. cerevisiae deletion strains, growth OD

Measured: normalized growth

CO/N=C(/C(=O)NC1C(=O)N2C(C(=O)OCOC(=O)C(C)(C)C)=C(/C=C\c3scnc3C)CSC12)c1csc(N)n1 (centres undefined)
inactive: locus YAL021C, strain ccr4, stronger effect = lower value 0.974 | locus YAL026C, strain drs2, stronger effect = lower value 1.01 | locus YAL030W, strain snc1, stronger effect = lower value 0.992 | locus YBL061C, strain skt5, stronger effect = lower value 1 | locus YBR009C, strain hhf1, stronger effect = lower value 0.98 | locus YBR023C, strain chs3, stronger effect = lower value 1 | locus YBR171W, strain sec66, stronger effect = lower value 1 | locus YBR231C, strain swc5, stronger effect = lower value 0.965 | locus YBR279W, strain paf1, stronger effect = lower value 1 | locus YCL011C, strain gbp2, stronger effect = lower value 1 | locus YCL016C, strain dcc1, stronger effect = lower value 1 | locus YCL069W, strain vba3, stronger effect = lower value 0.999 | locus YCR088W, strain abp1, stronger effect = lower value 0.999 | locus YDL005C, strain med2, stronger effect = lower value 0.999 | locus YDL040C, strain nat1, stronger effect = lower value 1 | locus YDR001C, strain nth1, stronger effect = lower value 1.01 | locus YDR069C, strain doa4, stronger effect = lower value 1.01 | locus YDR137W, strain rgp1, stronger effect = lower value 1.03 | locus YDR159W, strain sac3, stronger effect = lower value 0.902 | locus YDR195W, strain ref2 0.96 | locus YDR297W, strain sur2, stronger effect = lower value 1.01 | locus YDR334W, strain swr1, stronger effect = lower value 0.989 | locus YDR335W, strain msn5, stronger effect = lower value 1.01 | locus YDR392W, strain spt3, stronger effect = lower value 0.906 | locus YEL003W, strain gim4, stronger effect = lower value 0.995 | locus YEL037C, strain rad23, stronger effect = lower value 0.988 | locus YEL061C, strain CIN8 (second series), stronger effect = lower value 0.985 | locus YER015W, strain faa2, stronger effect = lower value 0.988 | locus YER016W, strain bim1, stronger effect = lower value 1.03 | locus YER111C, strain swi4, stronger effect = lower value 0.986 | locus YER155C, strain BEM2 (second series), stronger effect = lower value 0.875 | locus YFR010W, strain ubp6, stronger effect = lower value 0.998 | locus YGL167C, strain pmr1, stronger effect = lower value 1 | locus YGL173C, strain kem1, stronger effect = lower value 1 | locus YGL227W, strain vid30, stronger effect = lower value 1.03 | locus YGL240W, strain doc1, stronger effect = lower value 0.976 | locus YGL253W, strain hxk2, stronger effect = lower value 1.01 | locus YHR013C, strain ard1, stronger effect = lower value 1 | locus YHR027C, strain rpn1, stronger effect = lower value 1 | locus YHR030C, strain SLT2, stronger effect = lower value 1.05 | locus YHR079C, strain IRE1, stronger effect = lower value 1.04 | locus YHR142W, strain chs7, stronger effect = lower value 1.02 | locus YJL092W, strain hpr5, stronger effect = lower value 0.995 | locus YJL095W, strain BCK1 (second series), stronger effect = lower value 0.994 | locus YJL095W, strain BCK1, stronger effect = lower value 1.01 | locus YJL115W, strain asf1, stronger effect = lower value 1 | locus YJL129C, strain trk1, stronger effect = lower value 1.01 | locus YJL154C, strain vps35, stronger effect = lower value 0.996 | locus YJL164C, strain tpk1, stronger effect = lower value 0.989 | locus YJL166W, strain qcr8, stronger effect = lower value 1 | locus YJL187C, strain SWE1, stronger effect = lower value 1 | locus YJR066W, strain TOR1, stronger effect = lower value 1.01 | locus YKL160W, strain elf1, stronger effect = lower value 1 | locus YKR026C, strain gcn3, stronger effect = lower value 0.994 | locus YKR091W, strain srl3, stronger effect = lower value 0.993 | locus YLL001W, strain dnm1, stronger effect = lower value 0.953 | locus YLL026W, stronger effect = lower value 0.996 | locus YLL041C, strain sdh2, stronger effect = lower value 0.997 | locus YLR027C, strain aat2, stronger effect = lower value 1 | locus YLR113W, strain HOG1, stronger effect = lower value 0.962 | locus YLR221C, strain rsa3, stronger effect = lower value 0.994 | locus YLR258W, strain gsy2, stronger effect = lower value 1.01 | locus YLR262C, strain YPT6 (second series), stronger effect = lower value 0.992 | locus YLR320W, strain mms22, stronger effect = lower value 0.955 | locus YLR342W, strain FKS1, stronger effect = lower value 1.01 | locus YLR357W, strain rsc2, stronger effect = lower value 0.942 | locus YLR370C, strain arc18, stronger effect = lower value 0.991 | locus YLR384C, strain iki3, stronger effect = lower value 1.02 | locus YML120C, strain ndi1, stronger effect = lower value 0.995 | locus YMR058W, strain fet3, stronger effect = lower value 0.991 | locus YMR125W, strain sto1, stronger effect = lower value 0.981 | locus YMR129W, stronger effect = lower value 0.992 | locus YMR205C, strain PFK2, stronger effect = lower value 0.99 | locus YMR231W, strain pep5, stronger effect = lower value 0.994 | locus YNL071W, strain lat1, stronger effect = lower value 0.999 | locus YNL183C, strain NPR1, stronger effect = lower value 0.981 | locus YNL209W, strain ssb2, stronger effect = lower value 1.01 | locus YNL248C, strain rpa49, stronger effect = lower value 1.01 | locus YNL322C, strain KRE1 (second series), stronger effect = lower value 0.984 | locus YNR049C, strain mso1, stronger effect = lower value 0.991 | locus YOR001W, strain rrp6, stronger effect = lower value 0.973 | locus YOR070C, strain gyp1, stronger effect = lower value 1 | locus YOR080W, strain dia2, stronger effect = lower value 0.996 | locus YOR083W, strain WHI5, stronger effect = lower value 0.95 | locus YOR106W, strain vam3, stronger effect = lower value 1.01 | locus YOR231W, strain MKK1, stronger effect = lower value 1.01 | locus YOR265W, strain rbl2, stronger effect = lower value 0.998 | locus YOR270C, strain vph1, stronger effect = lower value 1.04 | locus YOR290C, strain snf2, stronger effect = lower value 1.01 | locus YPL051W, strain arl3, stronger effect = lower value 1.01 | locus YPL078C, strain atp4, stronger effect = lower value 0.998 | locus YPL106C, strain sse1, stronger effect = lower value 1.01 | locus YPL240C, strain hsp82, stronger effect = lower value 1 | locus YPL256C, strain CLN2, stronger effect = lower value 1.03
